Data on 87 compounds can be found in PubChem BioAssay AID362 (NMMLSC, 2006).

The whole screen tested about 4,300 compounds, of which about 60 (1%) were called active. Only a selection was taken, and actives are over-represented in it overall. A number with no mark means an inactive call.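 How the source made its calls: active means inhibition of labelled peptide binding to the formyl peptide receptor of at least 65%; inactive means the rest.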

fMet-Leu-Phe receptor (Homo sapiens), sequence (P21462 whole entry, looked up): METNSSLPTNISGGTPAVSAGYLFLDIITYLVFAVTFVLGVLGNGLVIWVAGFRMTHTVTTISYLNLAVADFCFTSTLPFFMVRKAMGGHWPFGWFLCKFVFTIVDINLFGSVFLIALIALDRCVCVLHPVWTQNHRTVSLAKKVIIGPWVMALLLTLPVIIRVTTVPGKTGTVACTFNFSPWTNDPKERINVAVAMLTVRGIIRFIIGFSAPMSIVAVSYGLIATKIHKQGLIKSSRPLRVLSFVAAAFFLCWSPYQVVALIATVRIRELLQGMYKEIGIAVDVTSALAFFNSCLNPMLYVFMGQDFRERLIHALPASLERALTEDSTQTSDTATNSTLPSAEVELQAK

The experiment addresses fMet-Leu-Phe receptor (Homo sapiens) (UniProt P21462). In words: small-molecule ligands of human FPR – U937-FPR cells, fMLFK-FITC, flow cytometry, primary screen (AID 362).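 On inhibition: plate controls were buffer control wells for no effect and unlabeled fMLFF blocking peptide for full effect; higher means less cell fluorescence so more probe displaced.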 The note with it: fMLFK-FITC displacement; stronger effect = higher value, concentration not given here.
Take `O=C(C1CCCN(S(=O)(=O)c2ccccc2)C1)N1CCCCC1` (configuration not stated): the inhibition (in general, the change of the read-out against control, counted positive when it falls) is 7.6%.

For the compound `CCOC(=O)c1c(NC(=O)C2CCCCC2C(=O)O)sc(C)c1-c1ccc(C(C)(C)C)cc1` (configuration not stated), the inhibition is 29.4%.

On to `Cc1ccc(C(=O)C2=C(N)OC3=C(C(=O)CC(C)(C)C3)C2c2ccccc2Cl)cc1` (configuration not stated), for which the inhibition result was “inactive”.

With `CC(C)Cn1cc(C(=O)N2CCN(C(=O)c3ccco3)CC2)c2c3ccccc3n(C)c2c1=O`, the inhibition was 4%.

`CCCCc1cc(=O)oc2cc(OCC(=O)OCC)c(Cl)cc12`: the inhibition entry was “inactive”.

Regarding `Cc1ccn2c(NC(=O)C(C)(C)Oc3ccc(Cl)cc3)c(-c3cccs3)nc2c1`, the inhibition is 6%.

For the compound `COc1cc(C2C(C(=O)OC3CCCCCC3)=C(C)NC3=C2C(=O)CCC3)cc([N+](=O)[O-])c1O` (configuration not stated), the inhibition was 69.7% (active).

As for `CCCCN(C)Cc1c(O)ccc2c3c(c(=O)oc12)CCC3`, the inhibition was 9.8%.

Turning to `Cc1ccccc1C(=O)NC1(C(F)(F)F)C(=O)Nc2c1c(=O)[nH]c(=O)n2-c1ccc(F)cc1` (configuration not stated), the inhibition is 12.2%.

In the case of `N#CC1=C(SCC(=O)Nc2ccc(Br)cc2)NC(=O)C(C#N)C12CCCCC2` (configuration not stated), the inhibition was 79.2% (active).

In the case of `CC(C)c1nnc(NC(=O)C(C(C)C)N2C(=O)c3ccccc3C2=O)s1` (configuration not stated), the inhibition was 36.6%.

For the compound `COc1cccc(C(=O)Oc2ccc(C3C4=C(CC(C)(C)CC4=O)OC4=C3C(=O)CC(C)(C)C4)cc2OC)c1`, the inhibition result was “inactive”.

For the compound `CC(C)C(C(=O)O)N1C(=O)/C(=C/c2ccccn2)SC1=S` (configuration not stated), the inhibition is 90.2% (active).

On to `O=C(C1CCC(CNS(=O)(=O)c2ccc(Br)s2)CC1)N1CCC(Cc2ccccc2)CC1` (configuration not stated), for which the inhibition entry is “inactive”.

Consider `COc1cc2c(C(=O)N(C)c3cccc(Cl)c3)cn(CC(C)C)c(=O)c2cc1OC`, for which the inhibition result was “inactive”.

As to `CC(C)(C)c1cc(NS(=O)(=O)c2ccc([N+](=O)[O-])cc2)cc(C(C)(C)C)c1O`, the inhibition was 68% (active).

As for `COC(=O)c1c(-c2ccc(F)cc2)csc1NC(=O)C1CCCCC1C(=O)O` (configuration not stated), the inhibition is 72.4% (active).

As for `CCCc1cc2c(=O)c(-c3ccc(C(=O)OCC)o3)c(C(=O)OCC)oc2cc1OC`, the inhibition is 7.1%.

Regarding `CN1C(=O)NC(c2cccc([N+](=O)[O-])c2)C2=C1CC(C)(C)CC2=O` (configuration not stated), the inhibition entry was “inactive”.

For the compound `CC1=C(C)C/S(=N\S(=O)(=O)c2ccccc2)N(S(=O)(=O)c2ccccc2)C1` (configuration not stated), the inhibition was 103% (active).

Take `CCOC(=O)c1c(-c2ccc(C)cc2C)csc1NC(=O)C1CCCCC1C(=O)O` (configuration not stated): the inhibition was 94.2% (active).

Consider `CCCOc1ccc(C(=O)CCNC(C(=O)O)C(C)C)cc1` (configuration not stated), for which the inhibition result was “inactive”.

Consider `CCCc1cc2c(=O)c(-c3cc4ccccc4o3)coc2cc1OC(C)=O`, for which the inhibition was 33.7%.

As to `CCOC(=O)c1c(NC(=O)C2C3CCC(C3)C2C(=O)O)sc(C)c1-c1ccc(Cl)cc1` (configuration not stated), the inhibition was 45.9%.

Regarding `CCCOCCOC(=O)C1=C(C)NC2=C(C(=O)C(C(=O)OC)C(C)C2)C1c1ccc(N(C)C)cc1` (configuration not stated), the inhibition was 78.6% (active).

For `COc1ccc(C(C2C(=O)CC(C)(C)CC2=O)C2C(=O)CC(C)(C)CC2=O)cc1OC`, the inhibition was 24.6%.

Consider `CCCOC(=O)c1c(NC(=O)C2C3C=CC(C3)C2C(=O)O)sc2c1CCCC2` (configuration not stated), for which the inhibition result was “inactive”.

Regarding `COc1cc(C2C(C(=O)OC3CCCCCC3)=C(C)NC3=C2C(=O)CC(C)(C)C3)cc([N+](=O)[O-])c1O` (configuration not stated), the inhibition was 59.7%.

As for `CCc1cc2c(=O)c(Oc3ccccc3)c(C(F)(F)F)oc2cc1O`, the inhibition is 70.8% (active).

For `CCCc1ccc(Oc2c(C(F)(F)F)oc3cc(OC(C)=O)ccc3c2=O)cc1`, the inhibition was 46.4%.

`CC(C)C(C(=O)Nc1nccs1)N1C(=O)c2ccccc2C1=O` (configuration not stated): the inhibition is 17.3%.

As to `CCOCCOC(=O)C1=C(C)NC2=C(C(=O)C(C(=O)OC)C(C)C2)C1c1ccc(N(C)C)cc1` (configuration not stated), the inhibition is 31.5%.

As for `Cc1ccc(C2C3=C(CC(C)(C)CC3=O)Nc3[nH]n(-c4ccccc4)c(=O)c32)cc1` (configuration not stated), the inhibition is 65.6% (active).

`CCOc1ccccc1C(=O)NC1(C(F)(F)F)C(=O)Nc2c1c(=O)[nH]c(=O)n2-c1ccc(F)cc1` (configuration not stated): the inhibition was 75.2% (active).

In the case of `CCCc1cc2c(=O)c(-c3nc4ccccc4s3)c(C)oc2cc1OC(C)=O`, the inhibition result was “inactive”.

Turning to `O=S(=O)(NC1CCCCCCC1)c1cccc2nsnc12`, the inhibition entry is “inactive”.

For `Cc1sc(NC(=O)C2CCCCC2C(=O)O)c(C(N)=O)c1-c1ccc(C(C)(C)C)cc1` (configuration not stated), the inhibition was 70.2% (active).

As for `O=C(O)CSc1nc(-c2ccccc2)nc2c1CCCC2`, the inhibition result was “inactive”.

With `CCOc1ccc(C2C(C(=O)OCCOC(C)C)=C(C)NC3=C2C(=O)C(C(=O)OC)C(C)C3)cc1` (configuration not stated), the inhibition was 39.6%.

In the case of `CCOc1cc2oc(C(F)(F)F)c(Oc3ccccc3)c(=O)c2cc1CC`, the inhibition is 27.9%.

As to `COc1ccc(/C=C2/CCCC3=C2OC(N)=C(C#N)C3c2ccc(OC)c(OC)c2)cc1OC` (configuration not stated), the inhibition result is “inactive”.

Regarding `CCOC(=O)c1ccc(-c2c(C(F)(F)F)oc3cc(O)c(CC)cc3c2=O)o1`, the inhibition is 79.1% (active).

On to `CCOC(=O)Oc1ccc2c(=O)c(Oc3cccc(C)c3)c(C(F)(F)F)oc2c1`, for which the inhibition entry is “inactive”.

As for `COc1ccc(C2C(C(=O)OC3CCCC3)=C(C)NC3=C2C(=O)CCC3)c(OC)c1OC` (configuration not stated), the inhibition result was “inactive”.

For the compound `COc1ccc(CNC(=O)CCCCCn2c(SCC(=O)NCC3CCCO3)nc3cc4c(cc3c2=O)OCO4)cc1` (configuration not stated), the inhibition was 2.8%.

Regarding `O=C(O)c1ccc([N+](=O)[O-])c2c1NC(C(=O)O)C1CC=CC21` (configuration not stated), the inhibition entry is “inactive”.

`CC1(C)CC(=O)C2=C(C1)Nc1ncnn1C2c1ccc(OCc2ccccc2)cc1` (configuration not stated): the inhibition was 7.5%.

In the case of `CCOC(=O)c1c(-c2ccc(OC)cc2)csc1NC(=O)C1CCCCC1C(=O)O` (configuration not stated), the inhibition is 3%.

On to `COC(=O)c1c(-c2ccc(C)c(C)c2)csc1NC(=O)C1CCCCC1C(=O)O` (configuration not stated), for which the inhibition was 22.4%.

In the case of `N#CC1=C(SCC(=O)Nc2ccc(Cl)cc2)NC(=O)C(C#N)C12CCCCC2` (configuration not stated), the inhibition is 52.1%.

In the case of `CCCCCCOC(=O)C1=C(C)NC(=O)NC1c1cc(OC)c(O)c(OC)c1` (configuration not stated), the inhibition result was “inactive”.

For `COc1cccc(C(=O)Oc2ccc(C(C3=C(O)CC(C)(C)CC3=O)C3=C(O)CC(C)(C)CC3=O)cc2OC)c1`, the inhibition was 86.9% (active).

For `CCOc1ccc2c(=O)c(Oc3ccccc3)c(C(F)(F)F)oc2c1`, the inhibition result is “inactive”.

Take `COC(=O)c1c(-c2cccc(C)c2)csc1NC(=O)C1CCCCC1C(=O)O` (configuration not stated): the inhibition is 68.9% (active).

Turning to `CC(=O)N1CCCc2cc(S(=O)(=O)NC(C(=O)NCc3cccs3)C(C)C)ccc21` (configuration not stated), the inhibition result is “inactive”.

Consider `CNC(=O)C1CCC(CNS(=O)(=O)c2ccc(NC(C)=O)cc2)CC1` (configuration not stated), for which the inhibition entry was “inactive”.

As for `COc1cc2c(C(=O)O)cn(CC(C)C)c(=O)c2cc1OC`, the inhibition entry was “inactive”.

Take `COC(=O)c1c(-c2cc(C)ccc2C)csc1NC(=O)C1CCCCC1C(=O)O` (configuration not stated): the inhibition is 40.4%.

For `CC(C)C(C(=O)O)N1C(=O)/C(=C2/C(=O)N(C)c3ccccc32)SC1=S` (configuration not stated), the inhibition is 94.4% (active).

`O=C(O)c1cccc(N2C(=O)C3C4CCC(C4)C3C2=O)c1` (configuration not stated): the inhibition was 31.6%.

Turning to `CCOc1ccc(C2C(C(=O)OC(C)C)=C(C)NC3=C2C(=O)C(C(=O)OC)C(C)C3)cc1` (configuration not stated), the inhibition was 13.6%.

Turning to `CCCc1cc(=O)oc2cc(OC(C)=O)ccc12`, the inhibition was 17.6%.

Take `CC(=O)Oc1ccc2c(=O)c(Oc3cc(C)cc(C)c3)c(C(F)(F)F)oc2c1`: the inhibition was 9.4%.

`CCCCN(C)Cc1c(O)ccc2c(=O)c(-c3ccccc3OC)c(C(F)(F)F)oc12`: the inhibition was 3.4%.

In the case of `COC(=O)C1C(=O)C2=C(CC1C)NC(C)=C(C(=O)OCCOC(C)C)C2c1ccc(F)cc1` (configuration not stated), the inhibition was 14.3%.

Consider `CC1=CC(C)C2(COC(=O)Nc3ccccc3)COC(c3cccnc3)C1C2C` (configuration not stated), for which the inhibition result was “inactive”.

In the case of `O=C(O)C1C2C=CC(C2)C1C(=O)NCC1CCCO1` (configuration not stated), the inhibition is 2.4%.

Take `Cc1cc(C)c(S(=O)(=O)NCC2CCC(C(=O)NCC3CCCO3)CC2)c(C)c1` (configuration not stated): the inhibition entry was “inactive”.

Turning to `CCOc1cc(C2C(C(=O)OC3CCCCCC3)=C(C)NC3=C2C(=O)CCC3)cc([N+](=O)[O-])c1O` (configuration not stated), the inhibition was 66.4% (active).

On to `CCOc1cc(C2Nc3c(ccc4ccccc34)C3=C2CCCC3=O)cc(Br)c1O` (configuration not stated), for which the inhibition entry was “inactive”.

For `O=S(=O)(c1ccc(-c2csc(=Nc3cccc4ccccc34)n2CCCCO)cc1)N1CCCCC1`, the inhibition result was “inactive”.

Turning to `CCCOC(=O)c1c(NC(=O)C2CCCCC2C(=O)O)sc(C)c1-c1ccc(F)cc1` (configuration not stated), the inhibition was 17.2%.

Consider `CCOC(=O)c1c(NC(=O)C2CCCCC2C(=O)O)sc(C)c1-c1ccc(F)cc1` (configuration not stated), for which the inhibition is 57.3%.

For the compound `O=C(COc1ccc(Cl)cc1)Oc1ccc2c3c(c(=O)oc2c1)CCC3`, the inhibition was 29.6%.

`COc1cc(C2C3=C(CC(C)(C)CC3=O)OC3=C2C(=O)CC(C)(C)C3)ccc1OC(=O)c1cccc(C)c1`: the inhibition is 12.3%.

Regarding `O=C(CSc1nc(-c2ccccc2)nc2c1CCCC2)N1CCOCC1`, the inhibition entry was “inactive”.

In the case of `CCN(Cc1ccccc1)Cc1c(O)ccc2c(=O)c(Oc3ccc(OC)cc3)c(C(F)(F)F)oc12`, the inhibition result was “inactive”.

Regarding `CCCN(CCC)Cc1c(O)ccc2c(=O)c(Oc3ccc(OC)cc3)c(C(F)(F)F)oc12`, the inhibition entry is “inactive”.

For `Cc1sc2ncn(CC(=O)NCc3cccnc3)c(=O)c2c1S(=O)(=O)N1CCC(C)CC1`, the inhibition entry was “inactive”.

For `COc1c(O)ccc(C2Nc3ccc4ccccc4c3C3=C2C(=O)CC(C)(C)C3)c1[N+](=O)[O-]` (configuration not stated), the inhibition was 15.3%.

Regarding `CCCOC(=O)c1c(NC(=O)C2CCCCC2C(=O)O)sc(C)c1C` (configuration not stated), the inhibition was 35.7%.

Regarding `CC(C)CN(CC(C)C)S(=O)(=O)c1ccc(C(=O)Nc2cccc(-c3nc4ccccc4[nH]3)c2)cc1`, the inhibition was 4.7%.

With `COc1ccc(OC)c(NC(=O)C(C(C)C)N2C(=O)c3ccccc3C2=O)c1` (configuration not stated), the inhibition is 27.7%.

Consider `CCCOCCOC(=O)C1=C(C)NC2=C(C(=O)C(C(=O)OC)C(C)C2)C1c1ccc(C)o1` (configuration not stated), for which the inhibition is 53.7%.

With `COc1ccc(OC)c(C2/C(=C(\O)c3ccc(F)cc3)C(=O)C(=O)N2CCCCCC(=O)O)c1` (configuration not stated), the inhibition was 84.5% (active).

For `CCCc1cc(=O)oc2cc(OCC(=O)OCC)cc(OCC(=O)OCC)c12`, the inhibition entry is “inactive”.

`CCCCNC(=O)c1cn(CC(C)C)c(=O)c2c1c1ccccc1n2C`: the inhibition entry is “inactive”.
